Screening results as filed in PubChem.
Sampled rows, rich in hits. Any-hit rate of the full collection: about 2.1%.
ROMK mod: modulates human ROMK potassium channel activity; Tet-inducible ROMK, thallium flux fluorescence; actives lie on both sides; B-score at 10 µM; AID 1918; P48048; actives 2% (n = 130,000);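 active means signal ratio slope over the read window, or its plate-corrected B-score, at least 3 SD from the plate mean, either direction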;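 further: B-score of the F/F0 ratio slope over 7 to 12 s after thallium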
Target sequence (P48048 whole entry, looked up): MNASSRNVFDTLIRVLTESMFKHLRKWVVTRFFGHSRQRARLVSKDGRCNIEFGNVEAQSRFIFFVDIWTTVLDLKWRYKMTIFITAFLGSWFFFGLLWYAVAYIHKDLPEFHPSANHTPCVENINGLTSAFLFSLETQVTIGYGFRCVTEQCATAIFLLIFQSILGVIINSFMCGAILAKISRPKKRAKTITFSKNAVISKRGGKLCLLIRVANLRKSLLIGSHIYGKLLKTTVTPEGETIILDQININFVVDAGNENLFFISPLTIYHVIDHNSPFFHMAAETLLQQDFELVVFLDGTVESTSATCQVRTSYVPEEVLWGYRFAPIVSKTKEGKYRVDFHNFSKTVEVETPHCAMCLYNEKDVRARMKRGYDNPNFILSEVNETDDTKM
Calpain2 inh: calpain II (pig) inhibition. AID 1236. inhibition, % at 16 µM. actives 0.37% (n = 220,000). purified calpain II, fluorogenic peptide substrate, 30 min;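 active means inhibition above about 50%, limit read from the data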
HSV augment: HSV replication enhancement; HSV replication augmentation in cells, fold increase; actives 0.005% (n = 220,000); maximum fold increase; AID 1956; in the data active means maximum fold increase above about 1.5; tested in PC3 cells
HMGR II inh: blocks class II HMG-CoA reductase of Enterococcus faecalis. purified E. faecalis HMGR, NADPH absorbance 340 nm kinetic. inhibition, % at 10 µM. actives 0.41% (n = 190,000). AID 1066;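 active means inhibition above a set limit, the median over all tested compounds plus 3 SD, cut at about 9.5% in these data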;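 further: enzyme runs in reverse so mevalonate oxidation gives rising NADPH absorbance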
Arbovirus anti: arbovirus infection inhibition | arbovirus infection cell-based antiviral screen | inhibition, % at 10 µM | actives 0.37% (n = 200,000) | AID 1251; in the data active means inhibition above about 30%
Numbers stand for hits; n = inactive; x = not tested or not shown; ! = not confirmed by another sample.

SMILES	ROMK mod	Calpain2 inh	HSV augment	HMGR II inh	Arbovirus anti
COc1ccc(CC(=O)OCc2cc(=O)n3cc(Br)ccc3n2)cc1OC	n	n	n	16.8	n
COc1cccc(C2CC(c3ccc(Cl)cc3Cl)Nc3nc(N)nn32)c1 (configuration not stated)	n	n	n	n	41.5
O=C(c1cccnc1)N1c2ccccc2Sc2ccccc21	n	n	n	11.8	n
COc1cccc(CNC(=O)CCSCc2ccccc2F)c1	n	n	n	n	n
Cc1ccc(C(=O)O/N=C/c2ccc3c(c2)OCO3)cc1	n	n	n	n	n
O=C(c1ccco1)N(Cc1cccc([N+](=O)[O-])c1)c1ccc(Br)cc1	n	51.7	n	n	n
FC(F)(F)c1nnc2ccc(NCc3ccccc3)nn12	n	91.8	n	n	n
CN(CCc1ccccn1)C(=S)NC(=O)c1ccco1	n	52	n	n	n
O=S(=O)(NCc1ccccc1)NCc1ccccc1F	x	n	x	n	n
COc1ccc(C(=O)N/N=C/c2sc3ccccc3c2O)cc1	-4.47	n	x	n	n
COc1ccc2cc(C(=O)N3CCCCCC3)sc(=O)c2c1OC	n	59.6	n	n	n
CCOc1ccc(NC(=O)Nc2cc(-c3ccccc3)sc2C(=O)OC)cc1	x	n	n	n	34.4
Cc1ccc(C(=O)/C=C/c2ccccc2[N+](=O)[O-])cc1	n	n	n	n	n
CCCNC(=O)CCc1c(C)nc2nc(C)nn2c1C	x	n	x	n	n
O=[N+]([O-])c1cc(-c2ncccn2)cs1	n	n	n	n	n
COc1ccc(-c2cc(C(=O)Nc3cc(C)on3)no2)cc1OC	n	n	n	n	n
CN(C)c1ccc(/C=c2/sc3n(c2=O)NC2(c4ccccc4)N(C)C(=O)N(C)C2(c2ccccc2)N=3)cc1 (configuration not stated)	n	n	n	n	n
O=C(Nc1ccccc1)Nc1ccc2ocnc2c1	n	n	n	17.7	n
Cc1cccc(OCCC(=O)Nc2ccc(C)c(S(=O)(=O)N3CCCCC3)c2)c1	x	55.1	n	n	n
O=C(OC1C[C@@H]2CC3C[C@H](C1)N2CC3=O)c1c[nH]c2ccccc12 (some centres not stated)	x	x	n	x	x
C=CCN(C(=O)CSc1nc2c(sc3ccccc32)c(=O)n1CCN(CC)CC)c1ccccc1	n	n	n	n	n
O=C(Nc1nc(-c2ccccc2)cs1)c1ccc(=O)[nH]c1	n	n	n	n	38
Cn1cnnc1Sc1ccc(/C=C/C(=O)c2ccc(O)cc2)cc1[N+](=O)[O-]	n	n	n	n	n
Cc1ccc(NC(=O)CSc2nsc(SCC(=O)Nc3ccc(C)cc3C)c2C#N)c(C)c1	x	51.1	n	n	n
O=C(Cc1ccc([N+](=O)[O-])cc1)N1CCCCCC1	n	n	n	n	n
SMILES	ROMK mod	Calpain2 inh	HSV augment	HMGR II inh	Arbovirus anti
CCOc1cc(S(=O)(=O)NCc2ccncc2)c(C)cc1C	n	n	n	n	n
CC(C)Cc1nc(N2CCN(C(=O)c3ccccc3)CC2)c(C#N)c2c1CCC2	x	n	n	n	n
Cc1ccc(SCCNC(=S)Nc2ccc(C)c(C)c2)cc1	x	n	n	n	n
CC1=CC(C)(C)NC(=S)N1c1cccc2cc(S(=O)(=O)O)ccc12	x	n	n	x	x
CN(C)CC/C=C1/c2cc(F)ccc2CSc2ccc(F)cc21	n	n	n	n	n
CCOc1ccc(S(=O)(=O)N2CCN(c3ccccc3OC)CC2)c2cccnc12	n	n	n	n	34.5
CCOc1ccc(-c2nc3ccccc3c(=O)o2)cc1	n	n	n	12.5	n
O=C(N/N=C/c1cn(-c2cccs2)nc1-c1ccccc1)c1ccccc1Cl	n	n	n	n	n
CCC(C)(C)c1ccc(OCCCC[n+]2ccccc2)c(C(C)(C)CC)c1	-3.69	n	n	n	n
CCc1ccc(N(C(=O)Cc2cccs2)C(C(=O)NC2CCCCC2)c2cn(C)nc2C)cc1 (configuration not stated)	x	n	n	n	n
COc1ccc2oc3cc(C)[n+]([O-])c(-c4ccc(C)cc4)c3c2c1	n	n	n	n	45.5
CCC1(CC)Cc2ccccc2C(Nc2c(C)n(C)n(-c3ccccc3)c2=O)=N1	n	n	n	n	n
Brc1ccc(CNc2cc3c(cc2Br)OCCO3)cc1	n	n	n	n	n
Cc1ccc(NS(=O)(=O)c2ccc3c(c2)C(=O)c2ccccc2C3=O)c(C)c1	n	n	n	n	n
O=C(NCc1ccccc1Cl)c1ccc2c(=O)n(CCCN3CCCC3=O)c(=S)[nH]c2c1	x	n	n	n	n
Cc1cc(=O)oc2cc(OCC(=O)NCc3ccccn3)ccc12	x	n	n	n	n
CN(C(=S)NC(=O)c1ccc(Br)o1)c1ccccc1	n	n	x	n	n
CCS(=O)(=O)CCn1c([N+](=O)[O-])cnc1C	x	n	n	13.6	n
COc1ccc(-c2nc(NC(=O)c3ccc(OCC(=O)N4CCOCC4)c(OC)c3)sc2C)cc1	n	n	n	n	44.7
C#CCNC(=O)C1CCN(c2cc(C)nc(-c3ccccc3)n2)CC1	n	n	n	n	n
Cc1c(NS(=O)(=O)c2ccc(Br)s2)c(=O)n(-c2ccccc2)n1C	x	n	n	10.4	n
O=C(CCn1c(=O)[nH]c2ccsc2c1=O)NCc1ccc(F)cc1	n	51.8	n	n	n
Nc1[nH]n(-c2ccccc2)c(=O)c1N=Nc1ccc2c(c1)OCCO2	n	n	n	n	n
O=S(=O)(Nc1nc2ccccc2nc1NCc1ccco1)c1ccc(Cl)cc1	x	n	n	n	n
O=C(N=Nc1c(O)n(Cc2ccccc2)c2ccccc12)c1ccc(O)cc1	n	n	n	n	n
SMILES	ROMK mod	Calpain2 inh	HSV augment	HMGR II inh	Arbovirus anti
Nc1c(Cl)cc2c(c1Oc1ccccc1)C(=O)c1ccccc1C2=O	n	52.8	n	n	n
CCN(CC)CCCC(C)NC(=O)c1ccc(C(F)(F)F)cc1 (configuration not stated)	n	n	n	n	n
Cc1ccc(C)c(OCCCC(=O)Nc2nccs2)c1	n	69.1	n	n	n
COc1ccc(C(=O)CCC(C)(C)[N+](=O)[O-])cc1	n	n	n	11.9	n
Cc1nc(-c2cn[nH]c2-c2ccc(O)cc2O)cs1	-3.09	n	n	n	n
c1ccc2cc3[nH]c(CN4CCOCC4)nc3cc2c1	x	n	n	10.2	n
COc1ccc(-c2c3c(cc(C)[n+]2[O-])oc2ccc(OC)cc23)cc1	n	n	n	n	39.6
CCOC(=O)N1CCN(C(=O)c2ccc(Oc3ccc([N+](=O)[O-])cc3)cc2)CC1	n	n	n	n	n
O=C(O)C(Cc1c[nH]c2ccccc12)N1C(=O)C2C3c4ccccc4C(c4ccccc43)[C@@H]2C1=O (some centres not stated)	x	n	n	x	x
N#C/C(=N\Nc1cccc(C(F)(F)F)c1)C(=O)c1csc(-c2cccnc2)n1	-3.85	n	n	x	x
CC1CCCC(NC(=O)CN(C)S(=O)(=O)c2cnc[nH]2)C1C (configuration not stated)	n	n	n	14	n
Cc1c(NS(=O)(=O)c2ccc3c(c2)Cc2ccccc2-3)c(=O)n(-c2ccccc2)n1C	n	n	n	13.6	n
